From paper PMC6792352, “Limited Chemical Structural Diversity Found to Modulate Thyroid Hormone Receptor in the Tox21 Chemical Library” (Environmental Health Perspectives, 2019)
Where a name gives a salt, the structure may show the parent alone.

system: thyroid hormone receptor (endogenous TRα and TRβ); design: species or system GH3-TRE-Luc (rat pituitary); GH3-TRE-Luc luciferase reporter, antagonist mode against 1 nM T3, loss of signal, qHTS; settings: read-out: Average AC50 (uM) GH3-TRE-Antag, antagonist mode, 1 nM T3, no GH3 cytotoxicity hit

Going from CCC(C)(CC)c1cc(NC(=O)c2c(OC)cccc2OC)on1 [Isoxaben] to CO/N=C(/C(=O)OC)c1ccccc1COc1ccccc1C [Kresoxim-methyl], the AC50 falls from over 90 µM to 3.65 µM.

For CCc1c2c(nc3ccc(OC(=O)N4CCC(N5CCCCC5)CC4)cc13)-c1cc3c(c(=O)n1C2)COC(=O)[C@]3(O)CC [Irinotecan hydrochloride], the AC50 was 19.1 µM.
